A selection: hits, their analogues and other compounds. The true share with any hit is near 4.1%.
F508del corr = F508del CFTR correction, initial screen, CFBE line, single point; activity (quench increase), % at 7.58 µM; CFBE cells, YFP halide quenching; stimulated with forskolin plus potentiator P3; % fluorescence drop versus neutral controls; actives 0.36% (n = 350,000);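 active = mean added fluorescence quench of at least 8% versus neutral control, with both replicates also reaching 8%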;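 note: cells transiently co-express mutant CFTR-F508del with the halide-sensitive YFP; corrector assay measuring rescue of mutant channel to the surface after 24 h compound exposure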
CASP6 VEID inh = human caspase-6 inhibitors, primary screen, biochemical, VEID-R110 fluorescence, single point, set 2; P55212; purified caspase-6, Z-VEID-R110 cleavage fluorescence; inhibition, % at 12.5 µM; actives 0.53% (n = 350,000); AID 686996, 2013;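 active = mean inhibition across replicates at least about 35%, with every replicate also reaching that limit, limit read from the data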;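 note: 0% = median of neutral control wells and 100% = no fluorescence left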
Target sequence (P55212 24-179 limits assumed): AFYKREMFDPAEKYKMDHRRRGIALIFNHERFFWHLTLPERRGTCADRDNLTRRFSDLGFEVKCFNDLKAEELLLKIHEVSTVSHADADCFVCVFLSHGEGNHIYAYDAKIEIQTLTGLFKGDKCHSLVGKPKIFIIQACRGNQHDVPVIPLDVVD
Target sequence (P55212 194-293 limits assumed): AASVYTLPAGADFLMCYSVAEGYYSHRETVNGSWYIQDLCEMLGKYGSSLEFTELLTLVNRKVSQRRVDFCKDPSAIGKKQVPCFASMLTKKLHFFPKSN
PglD DTNB = C. jejuni PglD acetyltransferase inhibitors, primary screen, biochemical, DTNB colorimetric, single point; UDP-N-acetylbacillosamine N-acetyltransferase PglD (Campylobacter jejuni); purified PglD enzyme, DTNB colorimetric CoA detection; inhibition, % at 12.5 µM; actives 0.098% (n = 360,000); AID 602405, 2012; in the data active = inhibition above about 16%, passing the limit was not always enough
HIV Env fusion = inhibitors of HIV-1 Env-driven cell-cell fusion, primary screen, HeLa-JRFL effector, CEM21 target cells, luciferase; inhibition, % at 12.3 µM; actives 1.1% (n = 360,000);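 active = mean replicate inhibition score of at least 50 and every replicate individually at or above 50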;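 note: 0% = plate neutral controls and 100% = maraviroc near 300 nM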
ALR inh = inhibitors of human ALR sulfhydryl oxidase, primary screen, biochemical, H2O2 detection, HRP-luminol luminescence, single point; FAD-linked sulfhydryl oxidase ALR (Homo sapiens), P55789; purified ALR, DTT oxidation; inhibition, % (no concentration beside the values); actives 3.8% (n = 290,000); AID 485317, 2010;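 active = mean replicate inhibition above about 79%, with every replicate also reaching it, limit read from the data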
Target sequence (P55789 whole entry, looked up): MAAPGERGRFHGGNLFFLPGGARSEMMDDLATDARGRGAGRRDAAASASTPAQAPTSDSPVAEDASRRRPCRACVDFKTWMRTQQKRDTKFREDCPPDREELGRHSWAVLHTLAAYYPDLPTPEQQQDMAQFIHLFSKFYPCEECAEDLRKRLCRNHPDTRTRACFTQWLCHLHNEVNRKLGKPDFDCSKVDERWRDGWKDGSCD
NSD2 inh = NSD2 histone methyltransferase inhibitors, primary screen, biochemical, AlphaScreen, single concentration, set 2 | actives 0.54% (n = 310,000) | inhibition, % at 12.5 µM | NSD2 peptide methylation, 120 min | Histone-lysine N-methyltransferase NSD2 (Homo sapiens), O96028; in the data active = inhibition above about 50%
* marks the source's active call; other numbers are inactive results; ? = inconclusive; nt = no result given; [ ] = dose if it differs, or a comment.

SMILES	F508del corr	CASP6 VEID inh	PglD DTNB	HIV Env fusion	ALR inh	NSD2 inh
CCOc1ccc(C(=O)CCC(=O)O)cc1	1	-1	nt	nt	2	0
O=C(CSc1nc2ccccc2o1)Nc1nc(-c2ccccc2)cs1	nt	nt	-3	-21	99*	0
Cc1ccc(S(=O)(=O)N(C)C[C@@H]2Oc3ccc(NC(=O)Cc4ccccc4)cc3CC(=O)N([C@H](C)CO)C[C@@H]2C)cc1	-2	-1	7	77*[16.7 µM]	nt	nt
Cc1c(NC(=S)N/N=C/c2ccc(N(C)C)cc2)c(=O)n(-c2ccccc2)n1C	nt	2	nt	-14	99*	0
Cc1noc(C)c1S(=O)(=O)Nc1ccc2c(c1)CC(=O)N([C@@H](C)CO)C[C@H](C)[C@@H](CN(C)S(C)(=O)=O)O2	-4	nt	1	3[16.7 µM]	nt	nt
Cc1ccc2nc(/C(C#N)=C/c3ccc(O)c(O)c3)[nH]c2c1	nt	20	-1	-65	89*	94*
Cc1c(NC(=O)c2cc(-n3cnnc3)ccc2Cl)cccc1-c1nc2ccccc2s1	nt	nt	8	-241	88*	0
Cc1ccn2c(=O)nc(SCC(=O)Nc3ccc4c(c3)OCO4)nc2c1	0	8	5	-6	?	-4
COc1ccc2[nH]c3c(NCc4ccco4)ncnc3c2c1	nt	nt	nt	nt	98*	nt
COc1ccc(NC(=O)C2CCN(C(=O)c3cccs3)CC2)cc1	nt	nt	1	-8	-7	-1
CC(C)NC(=O)Nc1ccc2c(c1)C(=O)N([C@@H](C)CO)C[C@@H](C)[C@H](CN(C)S(=O)(=O)c1cn(C)cn1)OCCCC[C@@H](C)O2	0	1	-2	23[16.7 µM]	nt	nt
O=C(NC1CC1)C(=O)c1c[nH]c2ccccc12	0	-1	0	-12	-1	1
COc1ccc(S(=O)(=O)N[C@H]2CC[C@H](CC(=O)N3CCc4ccccc4C3)O[C@@H]2CO)cc1	1	-1	-3	-2[16.7 µM]	nt	nt
CCN(CC)S(=O)(=O)c1cc([N+](=O)[O-])ccc1NNC(=O)Nc1ccccc1OC	nt	nt	-4	-38	-6	-1
CCNC(=O)C[C@@H]1CC[C@H]2[C@@H](COC[C@H](O)CN2C(=O)CC)O1	-2	-3	1	nt	nt	nt
CCCNC(=O)C[C@H]1CC[C@H]2[C@H](COc3ccc(NS(=O)(=O)CC)cc3C(=O)N2C)O1	1	0	3	-11[16.7 µM]	nt	nt
O=C(Cc1cccc2ccccc12)NCC(=O)N1CCN(CC(=O)Nc2ccc(F)cc2)CC1	-3	8	-7	65*	nt	-3
CCN(CC)c1ccc(Nc2nc(Cl)ncc2Br)cc1	0	2	6	16	99*	25
O=C(NCc1ccccn1)c1n[nH]c2ccccc12	nt	nt	3	-145	-2	0
OC[C@H]1O[C@@H](n2cnc3c(Nc4ccccc4)ncnc32)[C@H](O)[C@@H]1O	2	0	10	-5	-8	nt
CC(=O)NNC(=O)c1[nH]c2ccc(Br)cc2c1-c1ccccc1	0	4	4	16	97*	2
O=C(C[C@@H]1CC[C@@H]2[C@H](COC[C@H](O)CN2C(=O)Nc2cccc(F)c2)O1)NCc1ccccc1Cl	-1	4	1	nt	nt	nt
COc1cccc(C2=CC(=O)CC(C)(C)C2)c1OC	0	-2	-5	11	4	nt
CCn1c(SCc2ccc(C(=O)Nc3nccs3)cc2)nnc1-c1ccc(N)cc1	nt	nt	-1	nt	82*	-10
Cc1noc(C)c1S(=O)(=O)N(C)C[C@@H]1Oc2ccc(NC(=O)Nc3cccc4ccccc34)cc2CC(=O)N([C@H](C)CO)C[C@@H]1C	1	-1	1	79*[16.7 µM]	nt	nt
SMILES	F508del corr	CASP6 VEID inh	PglD DTNB	HIV Env fusion	ALR inh	NSD2 inh
O=C(CSc1nc2ccccc2c(=O)[nH]1)c1ccc(O)c(O)c1	1	70*	2	nt	99*	nt
CSc1ccc(N/N=C(/C#N)S(=O)(=O)C(C)(C)C)cc1	0	1	nt	7	36	3
CO/N=C\CC(=O)Nc1ccc(Cl)cc1Cl	11*	0	nt	-85	-5	4
Cc1ccc(NNC(N)=S)cc1Cl	-2	-4	-6	17	99*	0
COc1cccc(N2CCN(C(=O)c3ccc(CS(=O)Cc4ccc(Cl)cc4)o3)CC2)c1 (stereo unspecified)	0	3	-4	-4	-4	5
Cc1ccc(-c2ccc(CN3C(CC(C)C)C(=O)N(Cc4cn(CC5CCCCC5)nn4)CCS3(=O)=O)cc2)cc1 (stereo unspecified)	2	-3	-2	6	nt	nt
CCOc1cc(/C=N/Nc2ncc(C)c(=O)[nH]2)ccc1O	0	-2	nt	-27	100*	-1
Cc1ccc(N2C(=O)N3[C@H](c4cccc(C)c4)[C@@H]4C(=O)N(Cc5ccccc5)C(=O)[C@@H]4[C@]3(C)C2=O)cc1	2	-1	-2	81*	3	nt
CC1(c2ccc3ccccc3c2)CCC(=O)O1 (stereo unspecified)	8.7*	0	nt	19	nt	-1
O=C(NCCc1ccccc1)C1CCCN(S(=O)(=O)c2cnc[nH]2)C1 (stereo unspecified)	-1	-2	10	-25	87*	nt
Cc1ccc(CCNC(=O)CS(=O)Cc2nc(-c3ccccc3F)oc2C)cc1 (stereo unspecified)	1	1	nt	6	99*	7
COc1ccc(CNC(=O)c2cccc3c2C(=O)N(CC2CCCO2)C3)cc1 (stereo unspecified)	1	0	-2	-23	88*	nt
Cc1ccc(CS(=O)Cc2ccc(C(=O)N3CCN(c4ccccc4)CC3)o2)cc1 (stereo unspecified)	-1	0	1	4	94*	-1
O=C(O)CN1C(=O)/C(=C\c2cccc(OCc3ccccc3)c2)SC1=S	-2	20	1	5	83*	24
C[C@H](CO)N1C[C@H](C)[C@H](CN(C)Cc2ccc(C(=O)Nc3ccccc3N)cc2)Oc2ccc(NC(=O)NC3CCCCC3)cc2CC1=O	-2	-5	nt	nt	nt	nt
COc1ccc(NC(=O)CCSCCC(=O)Nc2ccc(OC)cc2OC)c(OC)c1	nt	nt	nt	-2	97*	0
Cc1noc(C)c1NC(=O)N(C)C[C@@H]1Oc2ccc(NC(=O)C3CC3)cc2CC(=O)N([C@H](C)CO)C[C@H]1C	-3	nt	3	33[16.7 µM]	nt	nt
O=C1CSC(c2ccccc2)N1c1cccc(Cl)c1 (stereo unspecified)	2	-1	0	-10[16.7 µM]	nt	nt
Cc1ccc(C)c(-c2cc(C(=O)Nc3sc(C)c(C)c3C(N)=O)c3ccccc3n2)c1	nt	nt	-4	89*	-4	-2
CO[C@@H]1CN(C)C(=O)c2cc(NS(=O)(=O)c3cn(C)cn3)ccc2OC[C@@H](C)N(Cc2cccc(Cl)c2)C[C@H]1C	-1	-2	-3	50[16.7 µM]	nt	nt
